From PubChem BioAssay
The source made the active and inactive calls. Unless noted, no rule for the calls is given here.

How the values were obtained:
[1] = tested on: XIP peptide (Xip251-270) binding; experiment: small-molecule binders of XIP peptide, primary screen, biochemical, small-molecule microarray, fluorescence 635/667 nm, 0.1 µg/mL protein (AID 1182); details: fluorescent protein binding, 635 nm, higher = more signal, called active from +8 up or from −8 down
XIP peptide (Xip251-270) = experiment: small-molecule binders of XIP peptide, primary screen, biochemical, small-molecule microarray, fluorescence 635/667 nm, 0.5 µg/mL protein (AID 1183); details: small-molecule microarray binding, fluorescence 635 nm; higher = more signal
[2] = Plasmodium falciparum growth inhibition, primary screen, strain 3D7, DAPI fluorescence, 100 nL (AID 1184);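 also: parasites grown inside human red blood cells in medium with human serum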; details: P. falciparum 3D7 growth, 3 d, higher = more signal
[3] = biological target: Homeobox protein Hox-A13 (Mus musculus) (UniProt Q62424); experiment: inhibitors of HoxA13-DNA binding, primary screen, biochemical, fluorescence polarization, labeled oligonucleotide (AID 1185); details: 15 min, higher = more signal, called active from +8 up or from −8 down
Chain of Homeobox protein Hox-A13 (Mus musculus) (Q62424 whole entry, looked up): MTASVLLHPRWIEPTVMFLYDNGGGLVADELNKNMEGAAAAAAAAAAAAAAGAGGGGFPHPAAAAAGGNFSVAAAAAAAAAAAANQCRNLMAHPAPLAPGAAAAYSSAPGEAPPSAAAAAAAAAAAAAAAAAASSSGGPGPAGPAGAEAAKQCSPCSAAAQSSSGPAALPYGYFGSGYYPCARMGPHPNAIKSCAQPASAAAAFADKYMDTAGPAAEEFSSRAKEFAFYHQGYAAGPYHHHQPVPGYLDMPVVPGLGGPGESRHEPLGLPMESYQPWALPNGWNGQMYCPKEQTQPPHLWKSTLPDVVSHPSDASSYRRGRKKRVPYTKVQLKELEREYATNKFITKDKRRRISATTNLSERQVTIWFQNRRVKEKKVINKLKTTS

[4] = inhibitors of hydroxyurea-induced Chk1 phosphorylation, primary screen, imaging, HeLa, phospho-Chk1 antibody, percent positive cells (AID 1186); details: hydroxyurea-induced phospho-Chk1 immunofluorescence imaging, higher = more signal
[5] = inhibitors of hydroxyurea-induced Chk1 phosphorylation, primary screen, imaging, HeLa, phospho-Chk1 nuclear intensity (AID 1187); details: hydroxyurea-induced phospho-Chk1 immunofluorescence imaging, higher = more signal

Structure (SMILES)	composite z-score [1]	composite z-score (XIP peptide (Xip251-270))	z-score [2]	z-score [3]	z-score [4]	z-score [5]
COC(=O)C[C@H]1O[C@]2(C(=O)N(Cc3ccccc3)c3ccc(I)cc32)[C@@H](C)[C@@H]1[Si](C)(C)c1ccc(OC)cc1	-0.0923 (inactive)	-0.0988	-3.07	1.04 (inactive)	-0.504 (inactive)	-0.584 (inactive)
CC(=O)NCCCC[C@@H]1NC(=O)[C@H]2C[C@@H](C(=O)NCCCCCCN(C)C)[C@@H](c3cccc(OCCO)c3)N2C1=O	2.96 (inactive)	0.882	-0.0473	-2.84 (inactive)	0.181 (inactive)	0.733 (inactive)
CC(C)CN1C(=O)[C@@]2(Cc3ccccc31)c1ccccc1C(=O)N(C1CCCCC1)[C@H]2c1ccc(CO)cc1	1.15 (inactive)	-0.906	-1.38	-0.429 (inactive)	-0.81 (inactive)	-1.17 (inactive)
CCCC[C@@H]1C[C@H]1[C@@H](NC(=O)c1ccccc1)c1ccccc1C(F)(F)F	0.715 (inactive)	0.193	-1.19	2.99 (inactive)	0.726 (inactive)	0.542 (inactive)
C=CC(=O)O[C@@H](Cc1ccccc1)[C@H]1C2C=CCCC=C2CN1Cc1cccc(Cl)c1 (stereo not given in full)	-0.244 (inactive)	-2.01	-0.0093	-3.7 (inactive)	0.171 (inactive)	0.304 (inactive)
NC(=O)NCC#Cc1ccc2c(c1)[C@]1(C(=O)N2)[C@H](C(=O)N2CCCCCCC2)[C@H]2C(=O)O[C@H](c3ccccc3)[C@H](c3ccccc3)N2[C@@H]1c1ccccc1OCCO	4.02 (inactive)	0.486	-1.83	4.43 (inactive)	0.323 (inactive)	0.671 (inactive)
COCCOC(=O)N1C(=O)[C@@]2(c3cc(C#CCNC(N)=O)ccc31)[C@H](c1ccc(OCCO)cc1)N1[C@H](c3ccccc3)[C@H](c3ccccc3)OC(=O)[C@H]1[C@@H]2C(=O)N1CCCCCCC1	0.067 (inactive)	-0.26	-2.1	-11.3 (active)	0.174 (inactive)	0.272 (inactive)
C#C[C@H](O[Si](C#Cc1ccccc1)(C(C)C)C(C)C)c1ccccc1	0.114 (inactive)	0.311	-1.16	-1.52 (inactive)	0.116 (inactive)	0.201 (inactive)
COC(=O)Cn1c(C(=O)N2CCCC2)cc2c1C[C@H]1CN(C(=O)c3ccccc3)[C@@](Cc3ccc(OC)cc3)(C(=O)OC)[C@@H]21	0.516 (inactive)	0.518	-1.48	-3.21 (inactive)	0.847 (inactive)	0.487 (inactive)
C=CC[C@]1(C(=O)O)N=C(c2ccc(OCCCO)cc2)O[C@H]1c1ccccc1N=[N+]=[N-]	0.718 (inactive)	-0.519	-1.3	-5.25 (inactive)	-0.0145 (inactive)	0.144 (inactive)
O=C1NC(=O)C2C1C=CC(C(O)C=Cc1ccc([N+](=O)[O-])cc1)N2Nc1ccccn1 (stereo not given)	0.433 (inactive)	0.792	-0.304	-1.88 (inactive)	-0.746 (inactive)	-0.987 (inactive)
Cc1cc(C)c(C(O)C2C=CC3C(=O)N(C)C(=O)C3N2N2CCCCC2)c(C)c1 (stereo not given)	0.0255 (inactive)	0.849	1.09	-3.3 (inactive)	-0.514 (inactive)	-0.224 (inactive)
C=CCN1C(=O)[C@@]2(Cc3ccccc3)N=C(c3ccc(OCCCO)cc3)O[C@H]2c2ccccc21	1.67 (inactive)	0.79	-1.92	-0.611 (inactive)	-0.0856 (inactive)	-0.138 (inactive)
C=CCC1=C[C@H]2[C@H]([C@@H]3C=C[C@]2(CC=C)C(=O)[C@]32CO2)[C@@]2(CO2)C1=O	1.7 (inactive)	-0.489	-0.0419	-1.29 (inactive)	-0.556 (inactive)	-0.606 (inactive)
CCCNC(=O)[C@@H]1c2ccccc2C(=O)N(Cc2cc(F)cc(C(F)(F)F)c2)[C@H]1c1ccc(CO)cc1	0.395 (inactive)	0.801	-0.43	-2.12 (inactive)	-0.438 (inactive)	-0.142 (inactive)
CN1C2C=C(c3ccc(CO)cc3)C(C3C(=O)N(C(N)=O)C(=O)C32)C1c1cccs1 (stereo not given)	0.549 (inactive)	0.92	-1.65	-5.19 (inactive)	-1.21 (inactive)	-1.11 (inactive)
CC(C)(C)OC(=O)CC[C@]1(C(=O)N2CCCCC2)N=C(c2ccc(OCCCO)cc2)O[C@H]1c1ccccc1	1.24 (inactive)	0.814	-2.31	-4.83 (inactive)	-0.478 (inactive)	-0.787 (inactive)
C=C[C@H](OC)[C@@H](OC(=O)Nc1ccc(SC)cc1)c1ccc(OC)c(O)c1	0.241 (inactive)	0.0001	-0.549	-2.82 (inactive)	-0.439 (inactive)	0.136 (inactive)
Cc1ccc(N2C(=O)c3ccccc3[C@](C)(C(=O)O)[C@@H]2c2ccc(CO)cc2)nc1	-0.235 (inactive)	-1.16	-0.63	-0.0226 (inactive)	0.153 (inactive)	0.522 (inactive)
COCCCNC(=O)[C@@]1(c2ccc([N+](=O)[O-])cc2)CC(=O)N(C2CCCCC2)[C@@H]1c1ccc(CO)cc1	0.516 (inactive)	-0.0219	-0.214	-2.99 (inactive)	0.029 (inactive)	-0.269 (inactive)

Structure (SMILES)	composite z-score [1]	composite z-score (XIP peptide (Xip251-270))	z-score [2]	z-score [3]	z-score [4]	z-score [5]
CCC#CCN(Cc1ccccc1Br)[C@H](/C=C/c1ccccc1)[C@@H](O)Cc1ccccc1	-0.276 (inactive)	-0.613	-0.609	0.462 (inactive)	-0.415 (inactive)	-0.241 (inactive)
NC(=O)NCC#Cc1ccc2c(c1)[C@]1(C(=O)N2)[C@H](c2ccccc2OCCO)N2[C@H](c3ccccc3)[C@H](c3ccccc3)OC(=O)[C@H]2[C@@H]1C(=O)N1CCN(c2ncccn2)CC1	0.233 (inactive)	0.763	-2.34	0.487 (inactive)	0.553 (inactive)	1.5 (inactive)
CC/C=C/C(=O)N(C[C@@H]1CCCO1)[C@@H]1CC(C(=O)NCCO)=C[C@H](Oc2c(I)cc(CO)cc2OC)[C@H]1O	0.969 (inactive)	-0.769	-1.03	-5.37 (inactive)	1 (inactive)	1.11 (inactive)
C[N+](C)(C)CCCC[C@@H]1NC(=O)[C@H]2C[C@@H](C(=O)NCc3ccc(F)cc3)[C@@H](c3cccc(OCCO)c3)N2C1=O	1.61 (inactive)	0.675	0.13	-1.22 (inactive)	0.06 (inactive)	0.274 (inactive)
COCCOC(=O)N1C(=O)[C@@]2(c3cc(C#CCNC(N)=O)ccc31)[C@H](c1ccc(OCCO)cc1)N1[C@H](c3ccccc3)[C@H](c3ccccc3)OC(=O)[C@H]1[C@@H]2C(=O)Nc1nc2ccccc2s1	0.329 (inactive)	-0.444	-1.08	0.967 (inactive)	0.0818 (inactive)	0.238 (inactive)
COc1cc2c(cc1OC)CN(C(=O)[C@H]1[C@@H]3C(=O)O[C@@H](c4ccccc4)[C@@H](c4ccccc4)N3[C@@H](c3ccccc3OCCO)[C@]13C(=O)Nc1ccc(C#CC4(O)CCCCCC4)cc13)CC2	1.62 (inactive)	0.837	-2.14	1.74 (inactive)	-0.0766 (inactive)	0.196 (inactive)
CCOC(=O)C[C@H]1[C@H](OC(=O)c2cc3ccccc3oc2=O)[C@@H](NC(=O)c2ccc3ccccc3c2)c2cc(OCCCO)ccc2N1C(=O)c1ccc2ccccc2n1	0.227 (inactive)	-0.333	-1.6	-1.06 (inactive)	-0.0364 (inactive)	0.034 (inactive)
CC[C@@H]1C=C(C(=O)O)[C@H](c2ccccc2)N1S(=O)(=O)c1ccc([N+](=O)[O-])cc1	-0.0477 (inactive)	0.729	-1.01	-3.73 (inactive)	-0.0036 (inactive)	-0.3 (inactive)
COc1cc(CO)cc(I)c1O[C@H]1C=C(C(=O)NCCO)C[C@@H](NCCc2c[nH]c3ccccc23)[C@@H]1O	-0.26 (inactive)	0.0826	-3	-7.08 (inactive)	-0.925 (inactive)	-0.879 (inactive)
C[C@@H]1NC(=O)[C@H](Cc2ccccc2)NC(=O)[C@@]23C(=O)N[C@@H](Cc4ccccc4)C2[C@H](C)[C@@]2(C)O[C@H]2C3/C=C/C/C=C\CNC1=O (stereo not given in full)	-0.138 (inactive)	0	-0.5	-6.67 (inactive)	0.4 (inactive)	0.374 (inactive)
CCCC[C@@H]1C[C@H]1[C@@H](NC(=O)c1cccs1)c1ccc(Cl)cc1	0.0874 (inactive)	-0.0771	-0.911	-0.736 (inactive)	-0.207 (inactive)	0.205 (inactive)
C=CCC(OC(C)=O)[C@@H]1[C@@H](N(Cc2ccc(-c3ccccc3)cc2)C(=O)c2ccc(-c3ccccc3)cc2)c2cc(OCCCO)ccc2N1C(=O)Cc1ccc(OC)cc1 (stereo not given in full)	0.195 (inactive)	-0.126	-0.314	-1.31 (inactive)	-0.282 (inactive)	-0.47 (inactive)
Cc1ccc(S(=O)(=O)c2cc3oc2CC[C@@H](CO)NC(=O)N(C)Cc2cn(nn2)C[C@H](Cc2ccccc2)NC3=O)cc1	-0.126 (inactive)	-0.612	-0.746	-4.42 (inactive)	-0.131 (inactive)	-0.0334 (inactive)
CCCN1C(=O)[C@@]2(CCS(=O)(=O)c3ccccc3)N=C(c3ccc(OCCCO)cc3)O[C@H]2c2ccccc21	0.261 (inactive)	0.678	-2.56	-3.2 (inactive)	0.128 (inactive)	0.371 (inactive)
COC(=O)c1ccc(C#CC(NP(=O)(c2ccccc2)c2ccccc2)c2ccccc2)cc1 (stereo not given)	0.238 (inactive)	-0.0253	-0.253	-3.02 (inactive)	-1.14 (inactive)	-1.03 (inactive)
O=C(NCc1ccccc1)c1ccc(Br)cc1[N+](=O)[O-]	0.103 (inactive)	0.0871	2.11	0.513 (inactive)	0.225 (inactive)	0.119 (inactive)
C=C(COC)C(=O)CC[C@H](OC(=O)c1ccccc1-c1ccccc1C(=O)O)c1cccc(OCCO)c1	0.437 (inactive)	0.569	-0.034	-4.76 (inactive)	0.369 (inactive)	0.258 (inactive)
COCCOC(=O)N1C(=O)[C@@]2(c3cc(C#CCCO)ccc31)[C@H](c1ccc(O)cc1)N1[C@H](c3ccccc3)[C@H](c3ccccc3)OC(=O)[C@H]1[C@@H]2C(=O)Nc1nc2ccccc2s1	0.449 (inactive)	0.635	-1.04	-1.98 (inactive)	-0.534 (inactive)	-0.733 (inactive)
CC(C)N1CC=CC23O[C@@H]4/C=C\CCCOC(=O)C4[C@H]2C(=O)N(CCCCCO)[C@@H]3C1=O (stereo not given in full)	-0.301 (inactive)	-1.95	-0.426	-4.61 (inactive)	-0.261 (inactive)	-0.128 (inactive)
O=C1O[C@@H](c2ccccc2)[C@@H](c2ccccc2)N2[C@@H](c3ccc(OCCO)cc3)[C@]3(C(=O)Nc4ccc(C#CCCO)cc43)[C@@H](C(=O)N3CCN(c4ncccn4)CC3)[C@H]12	0.42 (inactive)	0.721	-2.03	-0.282 (inactive)	0.396 (inactive)	0.92 (inactive)
